According to the supplement of paper PMC4022240:
± gives the standard deviation.

Tests used:
Experiment in all cases: peptide microarray binding signal (635 nm), min-max normalized on array (fraction of array maximum); higher = stronger binding
Settings in all cases: peptide region: H3 20-32
[1] = molecular target: T1, HaloTag-ATRX ADD domain (163-292)
T1 chain: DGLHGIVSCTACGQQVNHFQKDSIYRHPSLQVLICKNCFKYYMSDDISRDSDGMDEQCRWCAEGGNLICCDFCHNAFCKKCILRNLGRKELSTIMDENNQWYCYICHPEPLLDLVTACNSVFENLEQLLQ
Summary of the method: (§1)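 Triplicate spots of histone 13-mer peptide–cellulose conjugates with a Cy3 tracer were printed on nitrocellulose and probed for 1 h at 4°C with biotin-labelled HaloTag reader fusions (10 nM to 1 μM) plus streptavidin-Alexa Fluor 647 or rabbit histone antibodies (1:10,000 to 1:2,000) plus anti-rabbit Alexa 647. An Axon GenePix 4000B read the 635 nm channel. Binding signal is the spot-triplicate mean intensity after min-max scaling within each library.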

[2] = molecular target: HaloTag-ING2 PHD (mouse Ing2 200-280)
Summary of the method: as §1

[3] = molecular target: anti-H3K4me3 antibody ab8580
Summary of the method: as §1

[4] = molecular target: anti-H3K9me3 antibody ab8898
Summary of the method: as §1

[5] = peptide modifications: H3K27me3 H3S28ph, binder concentration: 1:2,000 dilution
[6] = peptide modifications: H3K27me3 H3S28ph, binder concentration: 1:10,000 dilution
[7] = peptide modifications: H3K27ac H3S28ph, binder concentration: 1:2,000 dilution
[8] = peptide modifications: H3K27ac H3S28ph, binder concentration: 1:10,000 dilution
[9] = peptide modifications: H3K27me2, binder concentration: 1:2,000 dilution
[10] = peptide modifications: H3K27me2, binder concentration: 1:10,000 dilution
[11] = peptide modifications: H3R26cit H3K27ac, binder concentration: 1:2,000 dilution
[12] = peptide modifications: H3R26cit H3K27ac, binder concentration: 1:10,000 dilution
[13] = peptide modifications: H3K27me2 H3S28ph, binder concentration: 1:2,000 dilution
[14] = peptide modifications: H3K27me2 H3S28ph, binder concentration: 1:10,000 dilution
[15] = peptide modifications: H3R26me1 H3K27me1, binder concentration: 1:2,000 dilution
[16] = peptide modifications: H3R26me1 H3K27me1, binder concentration: 1:10,000 dilution
[17] = peptide modifications: H3R26me2a H3K27me1, binder concentration: 1:2,000 dilution
[18] = peptide modifications: H3R26me2a H3K27me1, binder concentration: 1:10,000 dilution
[19] = peptide modifications: H3R26cit H3K27me1, binder concentration: 1:2,000 dilution
[20] = peptide modifications: H3R26cit H3K27me1, binder concentration: 1:10,000 dilution
[21] = peptide modifications: H3K27ac, binder concentration: 1:2,000 dilution
[22] = peptide modifications: H3K27ac, binder concentration: 1:10,000 dilution
[23] = peptide modifications: H3R26me1 H3K27ac, binder concentration: 1:2,000 dilution
[24] = peptide modifications: H3R26me1 H3K27ac, binder concentration: 1:10,000 dilution

Binder: LATKAARKSAPAT [H3 20-32 L A T K A A R Kme3 Sph A P A T]
- peptide microarray binding signal ([1]; peptide modifications: H3K27me3 H3S28ph, binder concentration: 50 nM): 0.00618 ± 0.00025
- peptide microarray binding signal ([1]; peptide modifications: H3K27me3 H3S28ph, binder concentration: 500 nM): 0.0125 ± 0.00027
- peptide microarray binding signal ([2]; peptide modifications: H3K27me3 H3S28ph, binder concentration: 10 nM): 0.0171 ± 0.0012
- peptide microarray binding signal ([2]; peptide modifications: H3K27me3 H3S28ph, binder concentration: 100 nM): 0.037 ± 0.0095
- peptide microarray binding signal [3, 5]: 0.0312 ± 0.0057
- peptide microarray binding signal [3, 6]: 0.0191 ± 0.0066
- peptide microarray binding signal [4, 5]: 0.104 ± 0.021
- peptide microarray binding signal [4, 6]: 0.0474 ± 0.0052

Binder: LATKAARKSAPAT [H3 20-32 L A T K A A R Kac Sph A P A T]
- peptide microarray binding signal ([1]; peptide modifications: H3K27ac H3S28ph, binder concentration: 50 nM): 0.00903 ± 0.00081
- peptide microarray binding signal ([1]; peptide modifications: H3K27ac H3S28ph, binder concentration: 500 nM): 0.0153 ± 0.0002
- peptide microarray binding signal ([2]; peptide modifications: H3K27ac H3S28ph, binder concentration: 10 nM): 0.0221 ± 0.0015
- peptide microarray binding signal ([2]; peptide modifications: H3K27ac H3S28ph, binder concentration: 100 nM): 0.0405 ± 0.0074
- peptide microarray binding signal [3, 7]: 0.00951 ± 0.0017
- peptide microarray binding signal [3, 8]: 0.0101 ± 0.0017
- peptide microarray binding signal [4, 7]: 0.00536 ± 0.0021
- peptide microarray binding signal [4, 8]: 0.00277 ± 6.4e-05

Binder: LATKAARKSAPAT [H3 20-32 L A T K A A R Kme2 S A P A T]
- peptide microarray binding signal ([1]; peptide modifications: H3K27me2, binder concentration: 50 nM): 0.00292 ± 6.9e-05
- peptide microarray binding signal ([1]; peptide modifications: H3K27me2, binder concentration: 500 nM): 0.003238 ± 2.5e-05
- peptide microarray binding signal ([2]; peptide modifications: H3K27me2, binder concentration: 10 nM): 0.00567 ± 0.00012
- peptide microarray binding signal ([2]; peptide modifications: H3K27me2, binder concentration: 100 nM): 0.00581 ± 0.00013
- peptide microarray binding signal [3, 9]: 0.00193 ± 6.9e-05
- peptide microarray binding signal [3, 10]: 0.00205 ± 3.8e-05
- peptide microarray binding signal [4, 9]: 0.00153 ± 0.00012
- peptide microarray binding signal [4, 10]: 0.00144 ± 3.7e-05

Binder: LATKAARKSAPAT [H3 20-32 L A T K A A Rcit Kac S A P A T]
- peptide microarray binding signal ([1]; peptide modifications: H3R26cit H3K27ac, binder concentration: 50 nM): 0.00486 ± 0.00011
- peptide microarray binding signal ([1]; peptide modifications: H3R26cit H3K27ac, binder concentration: 500 nM): 0.0109 ± 0.00038
- peptide microarray binding signal ([2]; peptide modifications: H3R26cit H3K27ac, binder concentration: 10 nM): 0.0232 ± 0.0013
- peptide microarray binding signal ([2]; peptide modifications: H3R26cit H3K27ac, binder concentration: 100 nM): 0.0235 ± 0.0022
- peptide microarray binding signal [3, 11]: 0.0101 ± 0.00075
- peptide microarray binding signal [3, 12]: 0.00553 ± 0.0019
- peptide microarray binding signal [4, 11]: 0.00415 ± 0.0003
- peptide microarray binding signal [4, 12]: 0.00288 ± 4.3e-05

Binder: LATKAARKSAPAT [H3 20-32 L A T K A A R Kme2 Sph A P A T]
- peptide microarray binding signal ([1]; peptide modifications: H3K27me2 H3S28ph, binder concentration: 50 nM): 0.00527 ± 0.00024
- peptide microarray binding signal ([1]; peptide modifications: H3K27me2 H3S28ph, binder concentration: 500 nM): 0.0144 ± 0.00043
- peptide microarray binding signal ([2]; peptide modifications: H3K27me2 H3S28ph, binder concentration: 10 nM): 0.0156 ± 0.00093
- peptide microarray binding signal ([2]; peptide modifications: H3K27me2 H3S28ph, binder concentration: 100 nM): 0.0272 ± 0.0025
- peptide microarray binding signal [3, 13]: 0.00985 ± 0.00073
- peptide microarray binding signal [3, 14]: 0.00508 ± 0.00053
- peptide microarray binding signal [4, 13]: 0.00619 ± 0.0012
- peptide microarray binding signal [4, 14]: 0.0129 ± 0.0067

Binder: LATKAARKSAPAT [H3 20-32 L A T K A A Rme Kme S A P A T]
- peptide microarray binding signal ([1]; peptide modifications: H3R26me1 H3K27me1, binder concentration: 50 nM): 0.00489 ± 4.8e-05
- peptide microarray binding signal ([1]; peptide modifications: H3R26me1 H3K27me1, binder concentration: 500 nM): 0.00657 ± 0.0021
- peptide microarray binding signal ([2]; peptide modifications: H3R26me1 H3K27me1, binder concentration: 10 nM): 0.00794
- peptide microarray binding signal ([2]; peptide modifications: H3R26me1 H3K27me1, binder concentration: 100 nM): 0.0109 ± 0.00039
- peptide microarray binding signal [3, 15]: 0.00355 ± 0.00035
- peptide microarray binding signal [3, 16]: 0.00474 ± 0.00018
- peptide microarray binding signal [4, 15]: 0.0024 ± 8.4e-05
- peptide microarray binding signal [4, 16]: 0.001557 ± 1.5e-05

Binder: LATKAARKSAPAT [H3 20-32 L A T K A A Rme2a Kme S A P A T]
- peptide microarray binding signal ([1]; peptide modifications: H3R26me2a H3K27me1, binder concentration: 50 nM): 0.00489 ± 1.8e-05
- peptide microarray binding signal ([1]; peptide modifications: H3R26me2a H3K27me1, binder concentration: 500 nM): 0.00571 ± 0.00016
- peptide microarray binding signal ([2]; peptide modifications: H3R26me2a H3K27me1, binder concentration: 10 nM): 0.0113
- peptide microarray binding signal ([2]; peptide modifications: H3R26me2a H3K27me1, binder concentration: 100 nM): 0.0169 ± 0.00094
- peptide microarray binding signal [3, 17]: 0.00704 ± 0.00042
- peptide microarray binding signal [3, 18]: 0.00879 ± 0.00091
- peptide microarray binding signal [4, 17]: 0.00356 ± 0.00021
- peptide microarray binding signal [4, 18]: 0.00236 ± 3.7e-05

Binder: LATKAARKSAPAT [H3 20-32 L A T K A A Rcit Kme S A P A T]
- peptide microarray binding signal ([1]; peptide modifications: H3R26cit H3K27me1, binder concentration: 50 nM): 0.0118 ± 0.0037
- peptide microarray binding signal ([1]; peptide modifications: H3R26cit H3K27me1, binder concentration: 500 nM): 0.011 ± 0.002
- peptide microarray binding signal ([2]; peptide modifications: H3R26cit H3K27me1, binder concentration: 10 nM): 0.0174 ± 0.00085
- peptide microarray binding signal ([2]; peptide modifications: H3R26cit H3K27me1, binder concentration: 100 nM): 0.0171 ± 0.0017
- peptide microarray binding signal [3, 19]: 0.00427 ± 0.00087
- peptide microarray binding signal [3, 20]: 0.00576 ± 0.00078
- peptide microarray binding signal [4, 19]: 0.00346 ± 0.0001
- peptide microarray binding signal [4, 20]: 0.002249 ± 2.1e-05

Binder: LATKAARKSAPAT [H3 20-32 L A T K A A R Kac S A P A T]
- peptide microarray binding signal ([1]; peptide modifications: H3K27ac, binder concentration: 50 nM): 0.00542 ± 6.7e-05
- peptide microarray binding signal ([1]; peptide modifications: H3K27ac, binder concentration: 500 nM): 0.00819 ± 0.00035
- peptide microarray binding signal ([2]; peptide modifications: H3K27ac, binder concentration: 10 nM): 0.013 ± 0.00049
- peptide microarray binding signal ([2]; peptide modifications: H3K27ac, binder concentration: 100 nM): 0.0498 ± 0.05
- peptide microarray binding signal [3, 21]: 0.00461 ± 0.00054
- peptide microarray binding signal [3, 22]: 0.00508 ± 0.00032
- peptide microarray binding signal [4, 21]: 0.00281 ± 0.00022
- peptide microarray binding signal [4, 22]: 0.002652 ± 2.3e-05

Binder: LATKAARKSAPAT [H3 20-32 L A T K A A Rme Kac S A P A T]
- peptide microarray binding signal ([1]; peptide modifications: H3R26me1 H3K27ac, binder concentration: 50 nM): 0.00429 ± 0.00036
- peptide microarray binding signal ([1]; peptide modifications: H3R26me1 H3K27ac, binder concentration: 500 nM): 0.0144 ± 0.0011
- peptide microarray binding signal ([2]; peptide modifications: H3R26me1 H3K27ac, binder concentration: 10 nM): 0.0271 ± 0.0026
- peptide microarray binding signal ([2]; peptide modifications: H3R26me1 H3K27ac, binder concentration: 100 nM): 0.0327 ± 0.0033
- peptide microarray binding signal [3, 23]: 0.00627 ± 0.0032
- peptide microarray binding signal [3, 24]: 0.00987 ± 0.00026
- peptide microarray binding signal [4, 23]: 0.0058 ± 0.00049
- peptide microarray binding signal [4, 24]: 0.00306 ± 0.00012
